Measured potencies and affinities stand elsewhere.
Assays:
Klebsiella pneumoniae = details: Concentration 32 ug.mL-1;; ASSAY_TEST Inhibition of Bacterial Growth; detection method Absorption (OD600); MEDIA CAMHB; plate type 384well; NBS; CORNING #3640; time 18 hr
Candida albicans = details: Concentration 32 ug.mL-1; ASSAY_TEST Inhibition of Fungal Growth; detection method Absorption (OD530)
Cryptococcus neoformans = details: Concentration 32 ug.mL-1; ASSAY_TEST Inhibition of Fungal Growth; detection method Resazurin; Absorption (OD600-OD570); plate type 384well; NBS; CORNING #3640

Compound	Inhibition (Klebsiella pneumoniae) [%]	Inhibition (Candida albicans) [%]	Inhibition (Cryptococcus neoformans) [%]
CCOc1ccc(NC(=O)Cn2nc3c(N4CCCC4)nccn3c2=O)cc1	9.68	0.82	-8.38
CC(C)Cn1c(=O)c2sccc2n2c(=O)n(CC(N)=O)nc12	-1.97	-1.59	-19.03
CCOC(=O)c1ccc(NC(=O)Cn2nc3c4cc(-c5ccc(Cl)cc5)nn4ccn3c2=O)cc1	8.16	4.56	-16.17
Cc1ccc(CN(c2ccccc2)S(=O)(=O)c2ccc3nncn3c2)cc1	-1.94	-3.84	-7.34
COc1ccccc1-n1ccn2c(SCC(=O)Nc3ccc(C)cc3Cl)nnc2c1=O	5.82	3.4	-11.35
CC(=O)c1ccc(NC(=O)Cn2nc3ccc(Sc4ccccc4)nn3c2=O)cc1	-6.33	15.65	-7.51
Cc1cccc(C)c1NC(=O)Cn1nc2c(Sc3cccc(F)c3)nccn2c1=O	4.53	-1.35	-4.17
CCc1nnc2ccc(S(=O)(=O)N(Cc3ccc(F)cc3)c3ccc(OC)cc3)cn12	5.94	-0.37	-3.5
Cc1cc2nn(CC(=O)Nc3cc(F)ccc3F)c(=O)n2c(Nc2ccc(F)c(C)c2)n1	12.97	1.83	-3.72
Cc1cc2nn(CC(=O)Nc3ccccc3C)c(=O)n2c(Nc2ccc(F)c(C)c2)n1	13.6	21.67	-6.31
CCc1nnc2c(S(=O)(=O)N(Cc3cccc(F)c3)c3ccc(C)c(C)c3)cccn12	12.58	3.78	-9.15
Cc1ccc(-c2ccc3nn(Cc4cccc(Br)c4)c(=O)n3n2)cc1	7.86	-0.24	-13.72
CC(=O)c1ccc(NC(=O)Cn2nc3c(SC4CCCCC4)nccn3c2=O)cc1	4.71	0.5	-15.4
Cc1nnc2c(S(=O)(=O)N(Cc3ccccc3F)c3cc(F)cc(F)c3)cccn12	1.21	0.25	-4.37
CCCn1c(=O)c2sccc2n2c(CCC(=O)NCCC34CC5CC(CC(C5)C3)C4)nnc12	9.89	5.72	-25.69
CCCc1nnc2c(=O)n(CC(=O)Nc3ccc(Br)cc3)c3ccccc3n12	14.09	0.11	-25.88
COC(=O)c1ccc(NC(=O)Cn2nc3ccc(C(=O)NCc4ccccc4)cn3c2=O)cc1	7.68	0.61	-23.41
COc1ccc(NC(=O)Cn2nc3c4c5c(sc4ncn3c2=O)CCCC5)cc1	6.74	5.37	-17.73
CCOc1ccc(NC(=O)Cn2nc3ccc(Sc4cccc(F)c4)nn3c2=O)cc1	0.85	6.64	-8.03
CCCNC(=O)Cn1nc2n(Cc3cccs3)c(=O)c3sccc3n2c1=O	9.05	-0.4	-15.54
CC(C)CCNC(=O)Cn1nc2n(Cc3ccco3)c(=O)c3sccc3n2c1=O	8.27	3.16	-8.69
O=c1c2nnc(SCc3ccc(Cl)cc3)n2ccn1-c1ccc(F)c(F)c1	10.1	4.2	-5.11
Cc1cc(C)c(NC(=O)Cn2nc3c4cc(-c5ccc(F)cc5)nn4ccn3c2=O)c(C)c1	17.22	18.72	-19.36
COc1ccc(-c2cc3c4nnc(SCC(=O)Nc5ccc(C#N)cc5)n4ccn3n2)cc1	5.83	1.48	-17.71
Cc1ccccc1CSc1nnc2c(=O)n(-c3ccc(F)cc3)ccn12	9.44	1.51	-10.33
C=Cc1ccc(CSc2nnc3c(=O)n(-c4cccc(OC)c4)ccn23)cc1	9.99	4.25	-2.41
COc1cccc(-c2noc(Cn3nc4ccc(-c5ccc(C)c(C)c5)nn4c3=O)n2)c1OC	9.19	-0.69	-10.63
COc1ccc(NC(=O)C(C)Sc2nnc3c(=O)n(-c4ccccc4)ccn23)cc1 (centres undefined)	12.19	1.79	-7.55

Source: ChEMBL document CHEMBL4513146, “CO-ADD screening of Karazin Kharkiv National University (Ukraine) compounds”
